PNC inhibitor = perinucleolar compartment assembly inhibition; activity change (PNC), negative = inhibition, % at 10 µM; PC3M PTB-GFP, PNC prevalence imaging, 16 h; stronger effect = lower value; AID 2417; 140,000 compounds, 3.1% hits;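 active = readout at or below -70, meaning at least 70% loss of cells showing the perinucleolar compartment, a nuclear body marking cancer cells; inconclusive = readout between -30 and a set limit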;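 also: plate controls were DMSO wells for no effect and camptothecin positive control wells for full effect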
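Read-out is percentage of cells bearing a perinucleolar compartment, from automated 20x imaging of fixed, Hoechst-stained PC3M PTB-GFP cells. Cells were seeded 4 h, then exposed 16 h to compound (23 nl of library stock) in duplicate plates.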
Luc counter = blocks Kinase-Glo luciferase, a counter-screen artifact; Q27757; Kinase-Glo luciferase, ATP luminescence, 8 min; Potency, µM (series often up to 38.3 µM), without a hit: at the highest dose activity change, negative = inhibition, actives largely listed as inhibitors; 200,000 compounds, 0.28% hits; active = well fitted inhibition curve with a large enough effect; inconclusive = small, poorly fitted or top-dose-only effect; also: potency is read from the fitted curve at half-maximal effect; nearly all actives have a fitted effect of over 60% in size
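Compound is pinned into ATP-containing buffer (10 uM ATP, imidazole pH 7.2, 7 mM MgCl2). Kinase-Glo luciferase reagent is then added. Light output is recorded following an 8-min room-temperature incubation.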
ALDH1A1 block = blocks purified human ALDH1A1 activity; AID 1030; 220,000 compounds, 7.3% hits; Purified ALDH1A1, NADH fluorescence, propionaldehyde substrate; Potency, µM (highest dose often 75.3 µM), for inactives: at the highest dose activity, negative = inhibition, most hits filed as inhibitors; P00352;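 also: potency is read from the fitted curve at half-maximal effect; plate controls were no enzyme wells and a reference inhibitor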
Target sequence (P00352 whole entry, looked up): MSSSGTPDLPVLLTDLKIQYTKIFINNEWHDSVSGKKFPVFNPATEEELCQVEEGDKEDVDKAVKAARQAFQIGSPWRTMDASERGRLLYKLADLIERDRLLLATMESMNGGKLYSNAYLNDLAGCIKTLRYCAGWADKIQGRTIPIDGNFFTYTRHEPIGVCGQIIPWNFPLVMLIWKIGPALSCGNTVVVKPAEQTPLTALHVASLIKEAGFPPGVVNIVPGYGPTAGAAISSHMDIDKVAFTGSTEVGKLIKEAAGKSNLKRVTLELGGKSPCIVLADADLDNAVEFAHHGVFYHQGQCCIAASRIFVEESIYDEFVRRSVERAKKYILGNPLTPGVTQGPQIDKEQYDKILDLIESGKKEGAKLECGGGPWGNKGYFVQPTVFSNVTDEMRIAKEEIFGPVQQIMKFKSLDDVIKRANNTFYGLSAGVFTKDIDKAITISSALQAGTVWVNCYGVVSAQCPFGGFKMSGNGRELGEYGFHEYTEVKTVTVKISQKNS
Lamin A splicing = LMNA splicing modulation | 200,000 compounds, 0.01% hits | Potency, µM (highest dose often 46.1 µM), for inactives: top-dose ratio change, negative = inhibition, usual class: inhibitors | AID 1487 | HeLa LMNA splicing GFP/RFP minigene ratio, 48 h; active = well fitted inhibition curve with a large enough effect in the signal ratio, with a control signal flat, not every such curve was filed as active; inconclusive = small, poorly fitted or top-dose-only effect, or effect the other way, or a change in a side signal; the % refers to the signal ratio; also: potency is read from the fitted curve at half-maximal effect
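S3 HeLa stable clones carrying a lamin A-EGFP splicing minigene plus DsRed2 were seeded at 600 cells/well in Opti-MEM with 2% FBS, pin-dosed and incubated 48 h at 37°C. Acumen cytometry (488 nm) gave the GFP/RFP total-intensity ratio.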
HPGD block = blocks human HPGD enzyme activity; Potency, µM, for inactives: at the highest dose activity change, negative = inhibition, hits mostly inhibitors; 150,000 compounds, 4.3% hits; purified HPGD, NADH fluorescence kinetic, PGE2 substrate; P15428; also: potency is read from the fitted curve at half-maximal effect
Target sequence (P15428 whole entry, looked up): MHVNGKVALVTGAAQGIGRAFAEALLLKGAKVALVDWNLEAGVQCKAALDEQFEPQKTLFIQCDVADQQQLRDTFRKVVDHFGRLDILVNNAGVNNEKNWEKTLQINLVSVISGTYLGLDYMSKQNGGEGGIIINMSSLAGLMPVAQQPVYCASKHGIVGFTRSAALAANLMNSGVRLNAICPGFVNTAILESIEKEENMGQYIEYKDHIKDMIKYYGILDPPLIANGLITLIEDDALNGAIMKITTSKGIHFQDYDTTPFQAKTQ
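20 nM HPGD preincubated 15 min at room temperature with compound in 50 mM Tris-HCl pH 8, 0.01% Tween 20. Started with 1 mM NAD+ and 30 uM prostaglandin E2; NADH fluorescence (360/450 nm) read 5 times over 30-s intervals, last minus first.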
The depositor's hits bear a star; ? = inconclusive; . = no result shown; [ ] = dose if it differs, or a comment. The list is not random: actives were taken first. Their share in the collection is about 10%. Unless noted, calls follow the shape of the dose curve; as a rule, active = well fitted inhibition curve with a large enough effect (not every such curve was filed as active); inconclusive = small, poorly fitted or top-dose-only effect, or another doubt; inactive = no such curve, though single readings can be large or run the other way. Unless noted, % is scaled to controls: 0 for no effect and ±100 for the full control effect.

SMILES | PNC inhibitor | Luc counter | ALDH1A1 block | Lamin A splicing | HPGD block
O=C(Cn1nnc(-c2cc(C(F)(F)F)cc(C(F)(F)F)c2)n1)NNC(=S)Nc1ccc(Cl)cc1 | . | . | 1.26µM* | . | .
COc1ccc(-n2c(C)cc(C(=O)Cn3nnc4ccccc4c3=O)c2C)cc1 | ? | 0.1% | -10.1% | ? | -21.0%
Cc1c(C(=O)Nc2ccc(Cl)cc2)c2ccccn2c1CCc1ccncc1 | -84.7* | -2.1% | ? | ? | ?
COc1ccc(/C=C(\C#N)C(=O)c2c(C)[nH]c3ccccc23)cc1OC | 13.5 | 1.4% | 10.5% | 7.6% | -2.1%
CCSc1nnc([C@H](Cc2ccccc2)NC(=O)OC(C)(C)C)o1 | -10.9 | -5.6% | ? | -3.7% | -4.1%
Cc1ccc(-c2ccc(C3C(C#N)=C(N)Oc4n[nH]c(C)c43)o2)cc1 (centres undefined) | ? | -2.3% | ? | ? | -26.9%
CC(CCc1ccco1)NC(=O)CSc1cc(=O)n(C)c2ccccc12 (centres undefined) | ? | -4.4% | ? | 6.9% | 25.1µM*
Cc1ccc(N2C(N)=C(C#N)C(c3cccs3)C3=C2CC(C)(C)CC3=O)cc1 (centres undefined) | 19.7 | -0.4% | ? | ? | ?
CCOC(=O)Cn1nnnc1C(CC)N(Cc1cc2c(C)cc(C)cc2[nH]c1=O)C1CCCC1 (centres undefined) | ? | 0.7% | 17.8µM* | 5.3% | -6.7%
Cc1c(C(=O)NCc2ccc3c(c2)cc(C)n3C)cccc1[N+](=O)[O-] | 49.7 | 6.9% | 6.1% | -3.9% | 1.78µM*
COc1ccccc1-c1ccc2ncnc(N3CCN(C)CC3)c2c1 | . | -3.3% | ? | ? | ?
CCOC(=O)CSc1nc2ccc(S(=O)(=O)N3CCOCC3)cc2[nH]1 | 35.4 | -3.5% | -12.0% | -2.3% | -6.5%
COc1ccc(C)cc1NS(=O)(=O)c1c(C(=O)N2CCCCCC2)c(C)n(C)c1C | . | . | . | -7.1%[46 µM] | .
O=C(Cn1nc(Cl)nc1Cl)c1ccc2c(c1)OCCO2 | 54.1 | -2.3% | 1.12µM* | -3.8% | -5.2%
COc1ccc(-n2c(C)nc3cc(C(=O)N4CCOCC4)ccc32)cc1 | ? | -2.7% | ? | 9.8% | 2.24µM*
COc1ccc(NC(=O)CSc2nc3nc(C)c(Cc4ccccc4)c(C)n3n2)cc1OC | . | . | . | -8.2%[46 µM] | .
Cc1n[nH]c(C)c1Sc1ccccc1[N+](=O)[O-] | . | 0.5% | -4.4% | ? | .
O=C(CCSc1ccccc1)Nc1nc2c(s1)COc1ccccc1-2 | -19.5 | -0.5% | 14.1µM* | 20.4% | -25.6%
CC1=NN(c2ccc(Cl)cc2)C(=O)C1C(c1cccc(O)c1)c1c(C)[nH]n(-c2ccc(Cl)cc2)c1=O (centres undefined) | 16.1 | -1.8% | 3.98µM* | ? | 25.1µM*
CCCCc1nn2c(=O)cc(COC(=O)c3ccc(NC(=O)c4cccc(OC)c4)cc3)nc2s1 | . | . | . | 12.2%[46 µM] | .
N#Cc1cc(C(=O)c2cc(Br)ccc2O)cn(C2CC2)c1=O | -15.4 | 1.6% | 14.1µM* | ? | 17.8µM*
S=c1[nH]c2ccc(Cl)cc2s1 | . | . | 1.26µM* | 14.1%[46 µM] | .
O=[N+]([O-])c1ccccc1S(=O)(=O)N1CCN(CC2CC=CCC2)CC1 (centres undefined) | . | 3.4% | 14.1µM* | -12.1%[46 µM] | .
Cc1oc(C(=O)Nc2ccc(C(=O)O)cc2)cc1COc1ccccc1 | ? | -2.8% | -7.0% | ? | 20µM*
CCN=c1scc(-c2ccccc2)n1/N=C/c1ccccn1 | -125.2* | -5.0% | ? | ? | -12.0%
SMILES | PNC inhibitor | Luc counter | ALDH1A1 block | Lamin A splicing | HPGD block
COC(=O)[C@@]1(Cc2ccccc2)[C@H]2c3cc(C(=O)N4CCCC4)n(Cc4ccc(C(F)(F)F)nc4)c3C[C@H]2CN1C(=O)c1ccccc1 | . | 0.3% | -1.9% | . | -10.1%
Cn1nnc2c(NCc3c(F)cccc3F)ncnc21 | . | . | . | -5.6%[46 µM] | .
O=C(COC(=O)CCCNC(=O)c1ccc(Cl)cc1)NCc1ccccc1Cl | 22.0 | 4.3% | 4.47µM* | 14.8% | ?
[O-][n+]1onc2c1CCC(=N/O)/C2=N\Nc1ccccc1 | . | . | 3.55µM* | . | .
CC1(C)C(=O)C(c2ccccc2)=C2CN3C(=O)N(CCc4ccccc4)C(=O)C3(Cc3ccc(C(F)(F)F)cc3)C=C21 (centres undefined) | . | -4.7% | -0.8% | . | -17.5%
Oc1ccc(N=Nc2ccc3c(c2)OCCO3)c2ncccc12 | . | . | 8.7% | . | .
O=C(O)c1cc(-c2cccnc2)nc2ccc(Br)cc12 | . | 1.5% | 4.7% | . | .
c1ccc2c(c1)ncn2CCCOc1ccc2c(c1)CCC2 | 2.0 | 2.5% | 2.2% | ? | ?
O=C(COC(=O)c1cccc([N+](=O)[O-])c1)c1ccc(OCc2ccccc2)cc1 | -116.4* | 0.4% | 14.1µM* | -6.1% | -8.9%
Cn1c(=O)c2c(SCC(=O)NCc3ccco3)nc(-c3cccc(F)c3)nc2n(C)c1=O | . | . | . | -5.2%[46 µM] | .
COC(=O)c1c(NC(=O)c2ccco2)sc(C(=O)N2CCCC2)c1C | -18.2 | 10.7% | 14.1µM* | -3.3% | 17.8µM*
Cc1cccc(N2CC(O)=C(c3nc4ccccc4n3C)C2=N)c1 | ? | -4.1% | 5.9% | -5.3% | 11.2µM*
CN(C)c1ccc(CNc2nc(-c3ccco3)nn2S(=O)(=O)c2ccc3ccccc3c2)cc1 | . | . | . | -15.7%[46 µM] | .
CCOC(=O)/C(=C\c1ccc(OC(F)F)cc1)C1=Nn2c(nnc2-c2ccc(Cl)cc2)SC1 | ? | 2.8% | 14.1µM* | ? | 14.1µM*
CC(C)(C)OC(=O)N1CCC(c2c(C(=O)NCc3cccs3)cnn2-c2ccc(F)cc2F)CC1 | . | . | . | -15.7%[46 µM] | .
CC(Oc1cccc(F)c1)C(=O)/C=C\N(C)C (centres undefined) | -18.9 | -1.0% | -4.5% | 6.1% | ?
CC1=C(C#N)C(c2ccccc2)C2=C(N1)c1ccccc1C2=O (centres undefined) | 32.1 | 2.4% | 12.6µM* | -2.0% | 22.4µM*
O=C(Nc1ccc(Nc2ccccc2)cc1)C(Cl)(Cl)Cl | 19.3 | -3.3% | ? | ? | 31.6µM*
CCCc1ccc(OCc2nc(-c3ccc(NC(=O)c4ccco4)cc3)no2)cc1 | -23.3 | -0.4% | -5.3% | 6.4% | ?
Cc1cn(C)c(CC(=O)Nc2cccc(Cl)c2C)c1C(=O)O | . | . | . | 4.1%[46 µM] | .
CCOCCc1nn2c(=O)cc(COC(=O)c3cccc(C)c3)nc2s1 | . | . | . | -5.2%[46 µM] | .
O=C(Nc1nc2ccccc2[nH]1)c1ccccc1F | 12.2 | 2µM* | 2.1% | ? | -2.3%
O=C(COC(=O)c1cc([N+](=O)[O-])ccc1NCCO)NCc1cccs1 | . | 2.9% | ? | 8.5%[46 µM] | .
COc1ccc(-c2nc(NC(C)=O)sc2-c2ccc(OC)cc2)cc1 | . | 5.1% | 3.16µM* | ? | .
Cc1ccc(-c2nc(SCC(N)=O)c(C#N)c3c2CCCC3)cc1 | ? | 7.7% | ? | 6.3% | ?
C=CCON1C(=O)c2ccccc2C1=O | -110.7* | 2.6% | ? | 9.8% | -21.1%
CCOC(=O)C1=C(C)OC(N)=C(C#N)C1c1ccc(C)s1 (centres undefined) | . | 4.1% | 22.4µM* | ? | .
C#CCOCCOCCOCCNc1nc(N2CCN(C(=O)[C@H](CCCCN)n3cc(C(N)[C@H](C)CC)nn3)CC2)nc(N2CCN(C(=O)[C@H](CCC(=O)O)n3cc(C(N)[C@H](C)CC)nn3)CC2)n1 (some centres undefined) | . | . | 22.4µM* | . | .

Assay outcomes from PubChem.
